High-throughput results from PubChem BioAssay.
TGFb inhibitor: inhibitors of TGF-b signaling; HepG2 CAGA-GFP TGF-b/SMAD3 reporter, GFP fluorescence, 18 h; TGF-beta stimulated, 500 pg/mL final; Potency, µM (series often up to 46.1 µM), for inactives: top-dose activity, negative = inhibition, usual class: inhibitors; 410,000 compounds, 1.2% hits; AID 588855; also: % is scaled to controls: 0 for no effect and ±100 for the full control effect; nearly all actives have a fitted effect of over 65% in size
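Read-out: total well GFP (ex488/em500-530) summed from mean per-cell fluorescence. Cells: HEPG2 CAGA-GFP, 1% FBS DMEM, 18 h at 37 degrees C with 500 pg/mL final TGF-beta. Unstimulated wells served as the full-inhibition control; stimulated DMSO wells = 0%.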
HepG2 tox: counter-screen for TGF-b inhibitors: cytotoxicity in HepG2 cells; HepG2 CAGA-GFP viability, ATP luminescence, 18 h; Potency, µM (highest dose often 46.1 µM), without a hit: top-dose activity change, negative = cytotoxicity, usual class: cytotoxic; 410,000 compounds, 0.76% hits; AID 588856
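HepG2 CAGA-GFP cells (1000/well, DMEM with 1% FBS) received compound, then TGF-beta at 500 pg/mL final, and were incubated 18 hours at 37 degrees C. Viability was read by CellTiter-Glo luminescence. Media-only wells were set as complete cell-killing and DMSO as no toxicity.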
HTT aggregate: inhibitors of mutant huntingtin aggregate formation in PC12 cells. PC12 HttQ103-GFP aggregates, Acumen cytometry, 40 h. Potency, µM (doses to about 46.1 µM), inactives show top-dose activity change, negative = inhibition, hits mostly inhibitors. 220,000 compounds, 1.1% hits. AID 1688; also: % is scaled to controls: 0 for no effect and ±100 for the full control effect; nearly all actives have a fitted effect of over 60% in size
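Inducible Q103 Huntingtin exon 1–GFP PC12 line, 1500 cells/well in phenol red free DMEM with 5% equine and 5% calf serum. Tebufenozide 100 nM induced expression; compounds titrated; aggregates quantified by cytometry.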
ATXN viability: viability counter-screen for ATXN expression inhibitors; S2 cells (HEK-293 line with an ATXN2-luciferase reporter) viability, CellTiter-Fluor protease fluorescence, 24 h; Potency, µM (doses to about 56.7 µM), most hits filed as cytotoxic; 400,000 compounds, 0.49% hits; AID 651635; also: nearly all actives have a fitted effect of over 40% in size
ATXN2 expr inh: reduces ATXN2 reporter expression in HEK-293 cells | AID 1745845 | 360,000 compounds, 0.72% hits | HEK-293 ATXN2-luciferase reporter, luminescence, 24 h | Potency, µM (doses to about 57 µM), for inactives: top-dose activity change, negative = inhibition, usual class: inhibitors; also: % is scaled to controls: 0 for no effect and ±100 for the full control effect; nearly all actives have a fitted effect of over 55% in size
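ATXN2-luciferase reporter cells (luciferase flanked by upstream and downstream ATXN2 gene portions) were treated 24 h at 37 °C with compounds at up to 57 uM. SteadyGlo luminescence gave expression; GF-AFC fluorescence gave viability.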
HTT ATP protect: protects HTT-Q103 PC12 cells, measured by ATP; AID 1471; PC12 HTT-Q103 induced, cytoprotection, ATP luminescence, 40 h; Potency, µM (top dose mostly 56.4 µM), for inactives: cytoprotection (ATP increase), actives largely listed as activators; 230,000 compounds, 0.14% hits; also: % of control where 0% means no effect; nearly all actives have a fitted effect of over 45% in size
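Compounds added alongside 100 nM tebufenozide, which induces toxic Q103 huntingtin exon 1-GFP in stable PC12 cells; surviving cells quantified by luminescent ATP measurement. Medium: phenol red-free DMEM, 5% equine and 5% calf serum.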
Active calls of the source: *; i = inactive; ? = inconclusive; · = no result shown; [ ] = dose if it differs, or a comment. In the library only some 2.8% were active in any assay of this set; here they are far more common. Calls follow the shape of the dose curve; as a rule, active = well fitted curve in the direction sought with a large enough effect; inconclusive = small, poorly fitted or top-dose-only effect, or another doubt; inactive = no such curve, though single readings can be large; an effect the other way counts as inactive or inconclusive. Potency is read from the fitted curve at half-maximal effect.

SMILES	TGFb inhibitor	HepG2 tox	HTT aggregate	ATXN viability	ATXN2 expr inh	HTT ATP protect
O=C(CCl)Nc1cccn2ncnc12	?	-48.8%	20µM*	i	6.7%	-73.1%
C[C@@H]1C[C@@]2(C)Oc3ccccc3[C@H]3OC[C@]1(COC(=O)Nc1ccccc1)[C@@H](C)[C@@H]32	·	·	·	·	·	-10.6%
CC[C@H](CO)Nc1nc(Nc2cccc(Cl)c2)c2ncn(C(C)C)c2n1	20µM*	-49.8%	-13.2%[9.22 µM]	15.8µM*	?	-15.5%[10 µM]
CN(CC(=O)O)c1ccc(/C=C2\C=Cc3ccccc32)cc1	?	2.2%	·	·	·	·
COc1cccc(-c2csc3ncnc(Sc4nnnn4C)c23)c1	?	9.6%	·	?	?	·
C/C(Cn1nnc([N+](=O)[O-])n1)=N\NC(=O)c1ccc(Cl)c(Cl)c1	10µM*	14.1µM*	?	?	?	-3.4%
COC(=O)NC(/C=C/c1ccccc1)C(C(C)=O)C(=O)OC (stereo unspecified)	·	·	·	·	·	-18.9%
CC(=O)c1ccc(-c2ccc3c4c(ccc3c2)OC(CNC(=O)[C@@H]2CCCN2C(C)=O)C4)s1 (stereo partly specified)	·	·	·	i	·	·
CCCCC/C=C\C/C=C\CCCCCCCC(=O)NCCc1ccc(O)c(O)c1	·	·	·	·	·	14.6%
CC(C)(C)n1ncc2c(=O)n(Cc3cccc(-c4ccccc4)c3)cnc21	?	-28.1%	·	·	·	·
CC(NCc1cc(Br)ccc1OCC(=O)NCc1ccccc1)c1ccccc1 (stereo unspecified)	12.6µM*	-89.4%	1.9%[9.22 µM]	?	-27.3%	-22.6%
O=C(c1ccc(C(F)(F)F)cc1)N(Cc1cc2ccc(F)cc2nc1N1CCOCC1)C1CC1	·	·	·	i	·	·
Cn1nc(CC(=O)Nc2ccc(N3CCN(C(=O)OC(C)(C)C)CC3)cc2)c2ccccc2c1=O	0.7%	3.1%	3.98µM*	i	-21.7%	32.1%[10 µM]
CN(C)CCCNS(=O)(=O)c1ccc(Oc2ncc(C(F)(F)F)cc2Cl)cc1	?	-54.5%	22.4µM*	i	-19.4%	-2.8%[10 µM]
COCCCNCCOCCOc1ccc(Cl)cc1C(C)(C)C	20µM*	11.2µM*	-1.0%	?	?	-14.5%[0.074 µM]
CC(C)Nc1nc(Cl)nc(NC2CCCCC2)n1	-28.5%	-42.3%	·	?	16.7%	·
CC(C)N1CCc2c(sc(NC(=O)c3ccc(S(=O)(=O)N(C)C4CCCCC4)cc3)c2C(N)=O)C1	?	-101.6%	·	·	·	·
CCCN1CCN(c2ncnc3sc(C(=O)Nc4ccc(OC(F)(F)F)cc4)c(C)c23)CC1	22.4µM*	-112.4%	·	·	·	·
Cc1ccc(NC(=O)c2ccccc2NS(=O)(=O)c2ccc(Cl)s2)cc1	?	-69.1%	3.16µM*	i	?	-39.3%[10 µM]
Cc1ccc(CNc2ncnc3cc(Cl)ccc23)o1	0.0%	-5.9%	12.6µM*	i	-17.7%	-9.6%
O=C1c2ccccc2C(=O)C1(O)O	·	·	·	·	·	19.9%
O=C1c2ccc3c4c(ccc(c24)C(=O)N1CCCCO)C(=O)N(CCCCO)C3=O	2.51µM*	3.16µM*	5.01µM*	?	?	-233.0%
COC(=O)c1cnc(Nc2nc(C(N)c3ccccc3Cl)cs2)nc1C(F)(F)F (stereo unspecified)	17.8µM*	-87.4%	·	25.1µM*	?	·
COc1ccc(C)cc1NS(=O)(=O)c1ccc(NC(=O)CN(c2cc([N+](=O)[O-])ccc2C)S(C)(=O)=O)cc1	?	5.7%	5.8%	i	-23.7%	·
CCOc1ccc(/C=C/c2ccc3ccccc3[n+]2C)cc1OCC	-0.4%	-3.8%	·	·	·	·
Cn1nnnc1Sc1ncnc2scc(-c3cccc(F)c3)c12	10µM*	-109.9%	·	?	?	·
C[C@H]1Cc2c(-c3ccccc3)nc3c(c2CO1)CN(C(=O)c1ccco1)CC3	·	·	·	·	·	-24.6%[10 µM]
Cc1ccccc1CN1C(=O)C(O)(CC(=O)c2cccc(Br)c2)c2ccccc21 (stereo unspecified)	12.6µM*	12.6µM*	·	·	·	·
